In ChEMBL document CHEMBL1961873, “Compounds: GSK PKIS; Assays: Nanosyn kinase panel” (2012):

Biological target: Insulin receptor-related protein (Homo sapiens) (UniProt P14616)
Conditions: at 0.1 µM
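Note: mean percent inhibition of IRR, reported within the GSK PKIS screening panel.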

Sequence of Insulin receptor-related protein (Homo sapiens) (P14616 27-742 limits assumed): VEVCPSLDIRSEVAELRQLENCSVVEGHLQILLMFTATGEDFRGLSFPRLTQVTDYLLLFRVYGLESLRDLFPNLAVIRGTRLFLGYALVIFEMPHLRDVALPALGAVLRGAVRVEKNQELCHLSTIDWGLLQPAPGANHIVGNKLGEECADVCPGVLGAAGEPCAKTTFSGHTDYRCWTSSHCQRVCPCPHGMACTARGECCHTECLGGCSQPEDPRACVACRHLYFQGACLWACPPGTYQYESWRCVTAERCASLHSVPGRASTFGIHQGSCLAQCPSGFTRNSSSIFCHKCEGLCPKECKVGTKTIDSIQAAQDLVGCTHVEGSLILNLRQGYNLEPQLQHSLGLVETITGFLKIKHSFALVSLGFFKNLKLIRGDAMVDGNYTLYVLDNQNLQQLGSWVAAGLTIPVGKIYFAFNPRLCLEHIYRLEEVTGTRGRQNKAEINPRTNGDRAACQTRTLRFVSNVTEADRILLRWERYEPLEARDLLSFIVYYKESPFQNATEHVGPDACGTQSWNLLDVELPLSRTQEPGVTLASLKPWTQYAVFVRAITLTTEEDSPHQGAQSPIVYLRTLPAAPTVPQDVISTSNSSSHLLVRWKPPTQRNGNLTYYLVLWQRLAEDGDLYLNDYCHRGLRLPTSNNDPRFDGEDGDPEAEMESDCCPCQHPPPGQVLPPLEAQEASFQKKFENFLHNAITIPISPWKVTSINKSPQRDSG
Sequence of Insulin receptor-related protein (Homo sapiens) (P14616 747-1297 limits assumed): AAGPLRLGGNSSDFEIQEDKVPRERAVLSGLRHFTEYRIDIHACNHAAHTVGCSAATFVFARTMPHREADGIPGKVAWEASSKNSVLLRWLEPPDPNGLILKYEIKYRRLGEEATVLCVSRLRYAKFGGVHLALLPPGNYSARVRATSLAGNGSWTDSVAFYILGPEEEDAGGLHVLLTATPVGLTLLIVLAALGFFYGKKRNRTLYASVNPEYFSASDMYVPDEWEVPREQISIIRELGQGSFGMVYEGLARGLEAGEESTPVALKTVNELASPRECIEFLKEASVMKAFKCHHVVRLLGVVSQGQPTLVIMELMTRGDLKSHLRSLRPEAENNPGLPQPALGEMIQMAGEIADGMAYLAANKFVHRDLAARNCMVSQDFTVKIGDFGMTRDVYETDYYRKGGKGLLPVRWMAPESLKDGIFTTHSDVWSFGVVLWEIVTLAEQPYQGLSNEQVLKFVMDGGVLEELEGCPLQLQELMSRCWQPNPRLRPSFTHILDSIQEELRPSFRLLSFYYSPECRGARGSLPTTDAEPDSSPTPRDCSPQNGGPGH

Row | Compound | inhibition
1 | ON=C1CCc2cc(-c3nc(C4CCNCC4)[nH]c3-c3ccncc3)ccc21 | -1.51%
2 | CS(=O)(=O)Nc1cccc(-c2ccc3c(NC(=O)C4CC4)n[nH]c3c2)c1 | -0.36%
3 | NS(=O)(=O)c1ccc(-c2cc3ccncc3cc2OCc2ccccc2)cc1 | 2.36%
4 | [O-][S+]1CCN(Cc2ccc(-c3ccc4ncnc(Nc5ccc(OCc6ccccc6)c(Cl)c5)c4c3)o2)CC1 | -1.65%
5 | N#Cc1c(NC(=O)c2ccccc2F)sc2c1CCCC2 | -1.06%
6 | COc1cc2ncn(-c3cc(OCc4ccccc4S(C)(=O)=O)c(C#N)s3)c2cc1OC | 3.69%
7 | NC(=O)c1cccc(Nc2nccc(Nc3cccc(F)c3)n2)c1 | -0.57%
8 | CN(C)C(=O)O[C@H]1CN[C@H](C#Cc2cc3ncnc(Nc4ccc(OCc5cccc(F)c5)c(Cl)c4)c3s2)C1 | 0.79%
9 | Cc1ccc(NC(=O)CC2CC2)cc1-c1ccc(C(=O)NCC2CC2)cc1 | 2.99%
10 | CN(C)c1cc2c(Nc3ccc4c(cnn4Cc4ccccc4)c3)ncnc2cn1 | 1.7%
11 | CN(c1ccc(NC(=O)Nc2ccc(OC(F)(F)F)cc2)cc1)c1ccnc(Nc2cccc(S(N)(=O)=O)c2)n1 | 0.67%
12 | CCS(=O)(=O)c1ccc(OC)c(Nc2ncc(-c3cccc(OC)c3)o2)c1 | 3.08%
13 | COc1cc(Nc2nccc(-c3cnn4ncccc34)n2)cc(OC)c1 | 3.56%
14 | O=C1Nc2ccc(-c3cccnc3)cc2C1=Cc1cc(Br)c(O)c(Br)c1 | 4.28%
15 | CN(C)C(=O)O[C@@H]1CN[C@@H](C#Cc2cc3ncnc(Nc4ccc(OCc5cccc(F)c5)c(Cl)c4)c3s2)C1 | -1.28%
